Test: stimulators of nuclear beta-catenin in C2C12, primary screen, imaging, WNT3A-conditioned medium, mouse C2C12, NPC library (AID 1117326); note: reference of the scale not given here
Conditions: stimulation, at 2 µM, stronger effect = higher value

Structure (SMILES)	nuclear beta-catenin stimulation
CC(=O)O[C@]1(C(C)=O)CC[C@H]2[C@@H]3C=C(Cl)C4=CC(=O)[C@@H]5C[C@@H]5[C@]4(C)[C@H]3CC[C@@]21C	1.7%
CN1CCC(=C2c3ccccc3Sc3ccccc32)CC1	1.3%
Cc1c(NC(C)C)c(=O)n(-c2ccccc2)n1C	7%
N[C@@H](CCC(=O)N[C@@H](CS)C(=O)NCC(=O)O)C(=O)O	4%
O=C(COc1ccc(Cl)cc1)N1CCN(Cc2ccc3c(c2)OCO3)CC1	-0.3%
Cc1cc2c(C(C)C)c(O)c(O)c(C=O)c2c(O)c1-c1c(C)cc2c(C(C)C)c(O)c(O)c(C=O)c2c1O	6.3%
NCCS(=O)(=O)O	2.5%
O=C(O)c1cc(=O)c2ccccc2o1	0.2%
CCOC(=O)c1ccc(N)cc1	1.2%
O=C(O)CN1C(=O)c2cccc3cccc(c23)C1=O	0.9%
CN(C)CCOC(=O)C(c1ccccc1)C1(O)CCCC1 (stereo not drawn)	1.3%
Oc1ccc(Cl)cc1Cc1cc(Cl)ccc1O	5.8%
CC(=O)Nc1ccc(S(=O)(=O)Nc2ccc([N+](=O)[O-])cc2)cc1	1.4%
CCN(CC)C(C)CN1c2ccccc2Sc2ccccc21 (stereo not drawn)	0.5%
CO[C@@H]1[C@@H](OC(N)=O)[C@@H](O)[C@H](Oc2ccc3c(O)c(NC(=O)c4ccc(O)c(CC=C(C)C)c4)c(=O)oc3c2C)OC1(C)C	1.5%
CCCCCN(CCCCC)C(=O)C(CCC(=O)O)NC(=O)c1ccc(Cl)c(Cl)c1 (stereo not drawn)	-0.1%
O=C(O)P(=O)(O)O	-0.8%
CCN(CC)CCOC(=O)C(c1ccccc1)C1CCCCC1 (stereo not drawn)	0.5%
CSc1ccc2c(c1)C(N1CCN(C)CC1)Cc1ccccc1S2 (stereo not drawn)	1.4%

Structure (SMILES)	nuclear beta-catenin stimulation
C=CCc1ccccc1OCC(O)CNC(C)C (stereo not drawn)	-0.5%
COC(=O)N/N=C/c1c[n+]([O-])c2ccccc2[n+]1[O-]	5.8%
O=C1OC(c2ccc(O)cc2)(c2ccc(O)cc2)c2ccccc21	0%
O=C(N[C@H](CO)[C@H](O)c1ccc([N+](=O)[O-])cc1)C(Cl)Cl	-0.3%
CC1(C)NC(=O)N(c2ccc([N+](=O)[O-])c(C(F)(F)F)c2)C1=O	2.1%
CO/N=C1\CN(c2nc3c(cc2F)c(=O)c(C(=O)O)cn3C2CC2)CC1CN (stereo not drawn)	3.4%
COc1ccc(C(=O)c2ccccc2)c(O)c1	1%
CCn1cc(C(=O)O)c(=O)c2cnc(N3CCCC3)nc21	1.2%
Oc1cccc(O)c1	0.3%
Oc1ccc(OCc2ccccc2)cc1	1.1%
O=C(Nc1ccc([N+](=O)[O-])cc1Cl)c1cc(Cl)ccc1O	33.1%
CC(=O)OCC1=C(C(=O)O)N2C(=O)[C@@H](NC(=O)Cc3cccs3)[C@H]2SC1	4.2%
CC(C)NCC(O)c1ccc2ccccc2c1 (stereo not drawn)	-1.4%
CC[C@]12CCCN3CCc4c(n(c5ccccc45)[C@@](O)(C(=O)OC)C1)[C@@H]32	-0.6%
CC(N)C(=O)OC(C)(C)Cc1ccc(Cl)cc1 (stereo not drawn)	3.3%
O=C(CCBr)N1CCN(C(=O)CCBr)CC1	1.7%
COC(=O)[C@@H]1[C@H]2C[C@H]3c4[nH]c5ccccc5c4CCN3C[C@@H]2CC[C@@H]1O	0.4%
NC(=O)c1ccccc1O	0.5%
CCCC(C(=O)OCCN(CC)CC)(c1ccccc1)c1ccccc1	1.1%

From PubChem BioAssay
